High-throughput results (PubChem)
Pf growth 96h = P. falciparum growth inhibition at 96 hours; Potency, µM (series often up to 28.7 µM), hits mostly inhibitors; AID 504834; hit rate 6.9% among 320,000; P. falciparum luciferase reporter growth, 96 h
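Luminescence readout: decreased luciferase signal marks inhibited growth of reporter-expressing P. falciparum in infected red cells (2% hematocrit, 0.05% parasitemia final), exposed to compound two generations (96 h, 37 C, 5% CO2).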
Cycloheximide cs = counter-screen for Shiga toxin inhibitors: cycloheximide protein synthesis inhibition | max response, % | hit rate 12% among 300,000 | cell reporter, cycloheximide protein synthesis inhibition counterscreen; in the data active = max response mostly above about 13%, no sharp cut-off; inactive = mostly below about 14%; note: read at 38.3 µM for the half of the compounds with a filed dose
HCMV inh = blocks human cytomegalovirus replication; HFF cells, HCMV-luciferase reporter, 72 h; active compounds read low; activity change, negative = inhibition, % at 57.5 µM; hit rate 4.5% among 410,000; AID 1259415; in the data active = activity change below about -60%; inconclusive = no clear call, values can overlap the other calls; inactive = above about -39%
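Cell-based, HFFs, 1000 cells/well, 16 h 37C; cpds in DMSO + HCMV-luc, MOI 1 PFU/cell; 72 h 37C; OneGlo luminescence after 5 min RT; norm. to buffer vs Salinomycin 10uM.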
Pf growth 48h = inhibits P. falciparum growth in the first generation, 48 h | Potency, µM (doses to about 28.7 µM), hits mostly inhibitors | hit rate 5.9% among 310,000 | P. falciparum luciferase growth in erythrocytes, 48 h
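Erythrocytes infected with P. falciparum carrying an integrated firefly luciferase reporter (2% hematocrit, 0.1% parasitemia final) were exposed to compounds in RPMI 1640 with 0.5% Albumax at 37 C, 5% CO2. Growth inhibition was scored as reduced luminescence.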
Shiga inhibitor = Shiga toxin inhibition. Vero cells, Shiga toxin protein synthesis inhibition reporter. inhibition, % at 38.7 µM. hit rate 9.2% among 290,000. AID 2315; in the data active = inhibition mostly above about 28%, no sharp cut-off; inactive = mostly below about 43%
Large screens that a line does not name were inactive. Sampled rows, rich in hits. Any-hit rate of the full collection: about 20%. Unless noted, calls come from the whole dose curve; as a rule, active = well fitted inhibition curve with a large enough effect; inconclusive = small, poorly fitted or top-dose-only effect, or another doubt; inactive = no such curve, though single readings can be large or run the other way.

CC(C)(C)n1nnnc1C(c1ccncc1)N1CCCCCC1 (configuration not stated)	Pf growth 96h inconclusive
CS(=O)(=O)Nc1ccc(C(=O)Nc2ccc3c(c2)OCO3)cc1	Cycloheximide cs 26, Shiga inhibitor 53
O=C(NCc1cccnc1)c1ccc(-c2cc(Cl)ccc2Cl)o1	Pf growth 96h 12µM, Pf growth 48h inconclusive
CCCCc1nn2c(=O)cc(COC(=O)c3ccccc3NC(=O)c3cccc(C)c3)nc2s1	none (no result: Pf growth 96h, Cycloheximide cs, Pf growth 48h, Shiga inhibitor)
OC(c1ccccc1)c1nc(-c2cccs2)cs1 (configuration not stated)	none (no result: Pf growth 96h, Cycloheximide cs, Pf growth 48h, Shiga inhibitor)
Cc1ccc2oc(-c3cccc(N)c3)nc2c1	Cycloheximide cs 26, Shiga inhibitor 58
Cc1ccccc1NC(=O)CCNC(=O)Cn1ccc2ccccc2c1=O	none (no result: Pf growth 96h, Cycloheximide cs, Pf growth 48h, Shiga inhibitor)
O=C(CN(C(=O)c1ccccc1Cl)C1CCCCC1)Nc1ccc(Cl)c([N+](=O)[O-])c1	Pf growth 48h 13µM
N#CC1=C(N)Oc2cc(N)ccc2C1c1cccc(Br)c1 (configuration not stated)	HCMV inh -74.7
COc1ccc(C(=O)c2ncc(C(F)(F)F)cc2Cl)cc1	none
Cc1cc(=O)oc(C)c1C(=O)OCC(=O)c1ccc2ccccc2c1	Cycloheximide cs 30, Shiga inhibitor 52 (no result: Pf growth 48h)
Cc1cc(=O)oc(C)c1C(=O)OCC(=O)c1ccccc1	Cycloheximide cs 30
COc1cccc(Nc2nc(-c3sc(C)nc3C)cs2)c1	Cycloheximide cs 42, Shiga inhibitor 62
N#Cc1ccccc1NC(=O)c1ccccc1OCC(=O)Nc1ccc2c(c1)oc1ccccc12	none (no result: Pf growth 96h, Cycloheximide cs, Pf growth 48h, Shiga inhibitor)
COc1cc(O)c(C(C)=O)c2c1C=CC(C)(C)O2	none (no result: Pf growth 96h, Cycloheximide cs, Pf growth 48h, Shiga inhibitor)
O=C(Nc1ccc2c(c1)OCCO2)c1ccc(Cl)cc1	Pf growth 96h inconclusive, Cycloheximide cs 28
COc1cccc(C(=O)N2CCC(C(=O)Nc3cccc(Cl)c3)CC2)c1	none (no result: Pf growth 96h, Cycloheximide cs, Pf growth 48h, Shiga inhibitor)
CCc1cc(=O)[nH]c(SCCC(F)=C(F)F)n1	none
CCOC(=O)c1cnc(SCC(=O)c2ccc3c(c2)OCCO3)nc1N	Cycloheximide cs 27.8, Shiga inhibitor 103.8
COC(=O)[C@H]1C[C@H](OC(=O)NC2CCCC2)[C@@]2(O)CN(S(=O)(=O)c3ccc(C)cc3)CC2[C@H]1C(=O)OC (some centres not stated)	none (no result: Pf growth 96h, Cycloheximide cs, Pf growth 48h, Shiga inhibitor)
Cc1nnc(SC(C)C(=O)Nc2ccc(Cl)cn2)n1Cc1ccccc1 (configuration not stated)	none
Cc1cc(C)n(-c2ccc(C(=O)Nc3ccc4c(c3)OCCO4)cc2)n1	Cycloheximide cs 45, Shiga inhibitor 100
Cc1c(OCC(=O)N[C@@H](Cc2ccccc2)C(=O)O)ccc2c1oc(=O)c1ccccc12	none
Nc1c2c(nc3ccccc13)CCCC2O (configuration not stated)	Pf growth 96h 10.7µM (no result: Cycloheximide cs, Shiga inhibitor)
O=C(CSC1=NCCS1)c1ccc(Cl)cc1	Pf growth 96h inconclusive, Pf growth 48h 10.4µM
CSc1ccccc1OCc1cc(C(=O)N(C)C(C)c2nc(C)cs2)no1 (configuration not stated)	Cycloheximide cs 18
Cc1onc(-c2ccccc2)c1CNS(=O)(=O)c1cccc(Br)c1	HCMV inh -73.0
CCc1nc(-c2cc(S(=O)(=O)N3CCN(c4ccccc4OC)CC3)ccc2OC)no1	none (no result: Pf growth 96h, Cycloheximide cs, Pf growth 48h, Shiga inhibitor)
Cc1ccc(S(=O)(=O)Nc2cccc(C(=O)NCCCn3ccnc3)c2)cc1F	Pf growth 48h inconclusive (no result: Cycloheximide cs, Shiga inhibitor)
CCc1cc2c(=O)c(-c3nc(C)cs3)coc2cc1O	Cycloheximide cs 34.3, Shiga inhibitor 37.8
Cc1ccc(S(=O)(=O)N2CCCC2CNC(=O)C(=O)Nc2ccc(F)cc2F)cc1 (configuration not stated)	Pf growth 96h inconclusive (no result: Cycloheximide cs, Shiga inhibitor)
O=C(Oc1cccc2cccnc12)c1ccco1	Pf growth 96h 1.3µM, Pf growth 48h inconclusive
CC(=NNc1nc2ccccc2s1)c1ccncn1	HCMV inh -100.4 (no result: Pf growth 96h, Cycloheximide cs, Pf growth 48h, Shiga inhibitor)
CN1CCN(c2ccc(C(N)=O)cc2[N+](=O)[O-])CC1	Pf growth 48h inconclusive
COc1ccc2nc(NC(=O)c3ccoc3C)sc2c1	Cycloheximide cs 48, Shiga inhibitor 38
CCOc1ccccc1OCCCOc1ccc([N+](=O)[O-])cc1Cl	Pf growth 96h 10µM, Pf growth 48h inconclusive
COc1cc(NC(=O)c2cccnc2SC)cc(OC)c1OC	none
Cc1cc(C(=O)NC2CC(C)(C)Cc3c2cnn3-c2ccccc2)n(C)n1 (configuration not stated)	Pf growth 96h inconclusive
Cc1c(CCOC(=O)C23CC4CC(CC(C4)C2)C3)sc[n+]1CC#N	Pf growth 96h inconclusive, HCMV inh -99, Pf growth 48h inconclusive
Cc1nc(C)c(-c2csc(Nc3ccc(F)cc3)n2)s1	Cycloheximide cs 33, Shiga inhibitor 64
CCCCNC(=O)Cn1nc(N2CCN(c3ccccc3OC)CC2)ccc1=O	none (no result: Pf growth 96h, Cycloheximide cs, Pf growth 48h, Shiga inhibitor)
Cc1cc(C)c2sc(N(CCCN(C)C)C(=O)c3ccc(S(=O)(=O)N(C)C4CCCCC4)cc3)nc2c1	Pf growth 96h inconclusive, Pf growth 48h 10µM (no result: Cycloheximide cs, Shiga inhibitor)
O=C(CSC1c2ccccc2-c2ccccc21)N/N=C/c1ccccc1O	Pf growth 96h inconclusive, HCMV inh -96 (no result: Pf growth 48h)
O=[N+]([O-])c1cccc(-c2ccc(C(=S)N3CCN(c4ccc(F)cc4)CC3)o2)c1	none
O=C(COc1cc(F)ccc1[N+](=O)[O-])Nc1cc(S(=O)(=O)N2CCCC2)ccc1Cl	Pf growth 96h inconclusive (no result: Cycloheximide cs, Shiga inhibitor)
COC(=O)CCC(=O)OC1(C)C(=O)C2=CN(CC3CC3)C(c3ccc(OC)cc3)=CC2=C(Br)C1=O (configuration not stated)	Pf growth 96h inconclusive, Pf growth 48h 13µM (no result: HCMV inh)
O=C(NCC1CC1)[C@@H]1C[C@H]1[C@@H](NP(=O)(c1ccccc1)c1ccccc1)c1ccccc1	Pf growth 96h inconclusive
C[C@H](CO)N1C[C@H](C)[C@@H](CN(C)S(=O)(=O)c2cccc(C#N)c2)OCc2cn(nn2)CCCC1=O	none (no result: Pf growth 96h, Cycloheximide cs, Pf growth 48h, Shiga inhibitor)
CCOc1ncccc1C(=O)Nc1cc(S(=O)(=O)N2CCCCC2)ccc1OC	Pf growth 96h inconclusive, Pf growth 48h inconclusive (no result: Cycloheximide cs, Shiga inhibitor)
Cc1cc(C)c(C#N)c(SCc2cn3c(C)cccc3n2)n1	Pf growth 96h inconclusive, HCMV inh -63
COc1ccc(S(=O)(=O)N2CCCC(C(=O)NCC3CCCO3)C2)cc1OC (configuration not stated)	none
CCOC(=O)c1sc(NC(=O)CSc2nnc(C)s2)c(C(=O)OCC)c1C	Pf growth 96h inconclusive, Pf growth 48h 9.3µM
O=C(NCc1ccccn1)[C@@H]1C[C@H]1[C@@H](NP(=O)(c1ccccc1)c1ccccc1)c1ccccc1	Pf growth 96h inconclusive
O=C(O)[C@@H]1C[C@H]1[C@@H](NP(=O)(c1ccccc1)c1ccccc1)c1ccccc1	HCMV inh -99
Cc1ccc(-n2c(SCc3cn4ccsc4n3)nc3ccccc3c2=O)cc1	HCMV inh -65, Pf growth 48h inconclusive (no result: Pf growth 96h)
COc1ccc(O)c(/C=C(\C#N)C(=O)Nc2ccccn2)c1	Cycloheximide cs 26.3, Shiga inhibitor 53.3
CC[C@@H]1C/C=C\Cc2ccccc2[C@H](C(=O)C[C@@H](O)CC(C)=O)OC1=O	none (no result: Pf growth 96h, Cycloheximide cs, Pf growth 48h, Shiga inhibitor)
CCc1ccc(CNC(=O)c2ccc3c(c2)nc2n3CCCCC2)cc1	none (no result: Pf growth 96h, Cycloheximide cs, Pf growth 48h, Shiga inhibitor)
